Experimental data as given in PubChem BioAssay (NCI).
This is part of a sample that, as a whole, favours compounds with a hit. Of some 79,000 tested, about 15% had one in any assay. A number with no mark means an inactive call. Calls of active or inactive are those of the source. Cut-off read from the data, not from the text of the source: active = growth inhibition above about 70%; inactive = the rest.

Test: NCI Yeast Anticancer Drug Screen. Data for the rad50 strain (AID 155);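 note: 0% = growth of vehicle-only cultures of the same strain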
Conditions: S. cerevisiae rad50 strain growth inhibition; at 50.0 µM; active compounds read high
In short: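 Vehicle-treated cultures provide the reference for the growth inhibition reported for compound-exposed, repair-deficient yeast.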

| Compound | growth inhibition |
| --- | --- |
| Clc1ccc(OCC(Cn2ccnc2)c2ccc(Cl)cc2)cc1 (stereo not drawn) | 99.8% (active) |
| CC(C)C(CC(C)(C)C)OC(=O)Nc1cccc2ccccc12 (stereo not drawn) | 13.1% |
| CC(=O)OC[C@@]1(C)[C@@H]2CC[C@]3(C)[C@H](C(=O)C=C4[C@@H]5CC(C)(C)CC[C@]5(C(=O)O)CC[C@]43C)[C@@]2(C)CC[C@@H]1OC(C)=O | 43.1% |
| CCOC(=O)C[n+]1c(C)sc2ccccc21 | 78.4% (active) |
| O=[N+]([O-])c1ccc(/C=N/O)s1 | 99.5% (active) |
| C=C(C)COc1ccccc1C(OCC)OCC | 49.9% |
| CCCCCCCCCCCCCC1OC(=O)C(C)=C1C(=O)O (stereo not drawn) | 72.6% (active) |
| CC(C)C(Sc1nc(-c2ccccc2)c(-c2ccccc2)[nH]1)c1n[nH]c(=S)n1-c1ccccc1 (stereo not drawn) | 95.8% (active) |
| Cc1ccc(-c2c(C#N)c(S)n(NS(=O)(=O)c3ccccc3)c(=O)c2C#N)cc1 | 60.1% |
| O=C(c1ccccc1)c1ccc2c(c1Cl)C(=O)c1ccccc1C2=O | 43% |
| COc1cccc(C2c3cc4c(cc3OC(O)C2C)OCO4)c1O (stereo not drawn) | 13.6% |
| CCC[N+]1=C(/C=C/c2ccc3cccnc3c2O)C(C)(C)c2ccccc21 | 98.8% (active) |
| O=C(/C=C/c1ccccc1Cl)c1ccc(F)cc1 | 54.2% |
| CCN(CC)C(=S)N=Nc1c(O)[nH]c2ccccc12 | 82.5% (active) |
| C[CH2][Sn]([CH2]C)([O]C(=O)c1ccccc1OC)[O][Sn]([CH2]C)([CH2]C)[O]C(=O)c1ccccc1OC | 51.6% |
| CCCCCCCCCCCCCCCC[N+](C)(C)C(C)c1ccc(OC)cc1 (stereo not drawn) | 90.6% (active) |
| S=C(NCCc1ccccc1)N/N=C/c1ccc(Cl)cc1 | 85.7% (active) |
| Cc1cc(Nc2ccc(O)c(CN3CCN(Cc4cc(Nc5cc(C)nc(N)n5)ccc4O)CC3)c2)nc(N)n1 | 97.5% (active) |
| CC1C[N+](C)(C)C(C)C(=O)C1(c1ccccc1)c1ccccc1 (stereo not drawn) | 6.6% |
| O=C1C(Cl)=C(Cl)C(=O)C2CC=CCC12 (stereo not drawn) | 99.3% (active) |

| Compound | growth inhibition |
| --- | --- |
| C/C(=N/O)c1ccc2c(c1)C(C)c1ccccc1-2 (stereo not drawn) | 35.2% |
| c1ccc(N/N=C2/CCCC3/C(=N\Nc4ccccc4)CCCC23)cc1 (stereo not drawn) | 98.2% (active) |
| CCCC(C)C/C(C)=C\C(C)(C)C1CC(=O)N(CC)C1=O (stereo not drawn) | 20.3% |
| COC(C(=O)C1=C2Oc3c4c(cc(O)c3C(=O)C2C2=C(CCCC2)C1=O)OC(C)(C)C=C4)C(C)CCC=C(C)C (stereo not drawn) | 74.2% (active) |
| Cc1cc(Br)c(NC(=O)CBr)cc1C | 42.3% |
| Cc1ccc(S(=O)(=O)OCCCCOS(=O)(=O)c2ccc(C)cc2)cc1 | 76% (active) |
| Cc1ccc([N+](=O)[O-])c2c(NCCCN(C)C)c3ccccc3nc12 | 97% (active) |
| CCOC(=O)c1c(N2CCCC2)nsc1Nc1ccc(F)cc1 | 91.8% (active) |
| CC(=O)[C@H]1CC[C@H]2[C@@H]3CC[C@H]4C[C@@H](N5CCOCC5)CC[C@]4(C)[C@H]3CC[C@]12C | 73.3% (active) |
| CC(C)CCCC(C)C1CCC2C3CCC4=CC(O)CCC4(C)C3CCC12C (stereo not drawn) | 93.8% (active) |
| Nc1ccccc1SC(/C=C/NNC1=NC(c2ccccc2)C(c2ccccc2)=NN1)c1ccccc1 (stereo not drawn) | 93% (active) |
| CCOC(=O)C1=C(c2ccccc2)OC(N)=C(C#N)C1c1ccc(C)cc1 (stereo not drawn) | 77.1% (active) |
| COC1CC(OC(=O)c2ccccc2)C2OC(c3ccccc3)OCC2O1 (stereo not drawn) | 42.5% |
| O=C(/N=C1\N=Nc2nc(C(C(=O)c3cccs3)c3nc4n(c3O)/C(=N/C(=O)Nc3ccc(Cl)cc3)N=N4)c(O)n21)Nc1ccc(Cl)cc1 (stereo not drawn) | 38.7% |
| C=CCNC(=S)N/N=C(\CCC)c1ccccn1 | 99.3% (active) |
| O=C(c1cc2c(C(F)(F)F)onc2c2ccccc12)C(F)(F)F | 76.7% (active) |
| O=C1C=CC(=O)C2C1Cc1ccccc1C2c1ccccc1 (stereo not drawn) | 98.8% (active) |
| CC1SC2(C(=O)Nc3ccc([N+](=O)[O-])cc32)N(c2ccc(Cl)cc2)C1=O (stereo not drawn) | 95.6% (active) |
| CC(=O)OCCn1c2nc(=O)[nH]c(=O)c-2nc2cc(C)c(C)cc21 | 0.8% |

Test: NCI Yeast Anticancer Drug Screen. Data for the mec2-1 strain (AID 157)
Conditions: S. cerevisiae mec2-1 strain, at 5.0 µM (retest, dose inferred, filed as 0.5), active compounds read high
In short: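 Cells of the genetically defined mec2-1 yeast strain are incubated with test compound. Inhibition of growth is calculated against vehicle-treated controls.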

| Compound | growth inhibition |
| --- | --- |
| Clc1ccc(OCC(Cn2ccnc2)c2ccc(Cl)cc2)cc1 (stereo not drawn) | 55% |
| CC(C)C(CC(C)(C)C)OC(=O)Nc1cccc2ccccc12 (stereo not drawn) | -1% |
| CC(=O)OC[C@@]1(C)[C@@H]2CC[C@]3(C)[C@H](C(=O)C=C4[C@@H]5CC(C)(C)CC[C@]5(C(=O)O)CC[C@]43C)[C@@]2(C)CC[C@@H]1OC(C)=O | 23% |
| CCOC(=O)C[n+]1c(C)sc2ccccc21 | -3% |
| O=[N+]([O-])c1ccc(/C=N/O)s1 | 3% |
| C=C(C)COc1ccccc1C(OCC)OCC | 7% |
| CCCCCCCCCCCCCC1OC(=O)C(C)=C1C(=O)O (stereo not drawn) | -7% |
| CC(C)C(Sc1nc(-c2ccccc2)c(-c2ccccc2)[nH]1)c1n[nH]c(=S)n1-c1ccccc1 (stereo not drawn) | 12% |
| Cc1ccc(-c2c(C#N)c(S)n(NS(=O)(=O)c3ccccc3)c(=O)c2C#N)cc1 | 12% |
| O=C(c1ccccc1)c1ccc2c(c1Cl)C(=O)c1ccccc1C2=O | -3% |
| COc1cccc(C2c3cc4c(cc3OC(O)C2C)OCO4)c1O (stereo not drawn) | -5% |
| CCC[N+]1=C(/C=C/c2ccc3cccnc3c2O)C(C)(C)c2ccccc21 | 0% |
| O=C(/C=C/c1ccccc1Cl)c1ccc(F)cc1 | -12% |
| CCN(CC)C(=S)N=Nc1c(O)[nH]c2ccccc12 | 76% (active) |
| C[CH2][Sn]([CH2]C)([O]C(=O)c1ccccc1OC)[O][Sn]([CH2]C)([CH2]C)[O]C(=O)c1ccccc1OC | 35% |
| CCCCCCCCCCCCCCCC[N+](C)(C)C(C)c1ccc(OC)cc1 (stereo not drawn) | 98% (active) |
| S=C(NCCc1ccccc1)N/N=C/c1ccc(Cl)cc1 | 36% |
| Cc1cc(Nc2ccc(O)c(CN3CCN(Cc4cc(Nc5cc(C)nc(N)n5)ccc4O)CC3)c2)nc(N)n1 | 6% |
| CC1C[N+](C)(C)C(C)C(=O)C1(c1ccccc1)c1ccccc1 (stereo not drawn) | -2% |
| O=C1C(Cl)=C(Cl)C(=O)C2CC=CCC12 (stereo not drawn) | 92% (active) |

| Compound | growth inhibition |
| --- | --- |
| C/C(=N/O)c1ccc2c(c1)C(C)c1ccccc1-2 (stereo not drawn) | -53% |
| c1ccc(N/N=C2/CCCC3/C(=N\Nc4ccccc4)CCCC23)cc1 (stereo not drawn) | -5% |
| CCCC(C)C/C(C)=C\C(C)(C)C1CC(=O)N(CC)C1=O (stereo not drawn) | -1% |
| COC(C(=O)C1=C2Oc3c4c(cc(O)c3C(=O)C2C2=C(CCCC2)C1=O)OC(C)(C)C=C4)C(C)CCC=C(C)C (stereo not drawn) | -1% |
| Cc1cc(Br)c(NC(=O)CBr)cc1C | -3% |
| Cc1ccc(S(=O)(=O)OCCCCOS(=O)(=O)c2ccc(C)cc2)cc1 | -7% |
| Cc1ccc([N+](=O)[O-])c2c(NCCCN(C)C)c3ccccc3nc12 | 97% (active) |
| CCOC(=O)c1c(N2CCCC2)nsc1Nc1ccc(F)cc1 | -1% |
| CC(=O)[C@H]1CC[C@H]2[C@@H]3CC[C@H]4C[C@@H](N5CCOCC5)CC[C@]4(C)[C@H]3CC[C@]12C | 61% |
| CC(C)CCCC(C)C1CCC2C3CCC4=CC(O)CCC4(C)C3CCC12C (stereo not drawn) | 1% |
| Nc1ccccc1SC(/C=C/NNC1=NC(c2ccccc2)C(c2ccccc2)=NN1)c1ccccc1 (stereo not drawn) | 7% |
| CCOC(=O)C1=C(c2ccccc2)OC(N)=C(C#N)C1c1ccc(C)cc1 (stereo not drawn) | 0% |
| COC1CC(OC(=O)c2ccccc2)C2OC(c3ccccc3)OCC2O1 (stereo not drawn) | 2% |
| O=C(/N=C1\N=Nc2nc(C(C(=O)c3cccs3)c3nc4n(c3O)/C(=N/C(=O)Nc3ccc(Cl)cc3)N=N4)c(O)n21)Nc1ccc(Cl)cc1 (stereo not drawn) | -12% |
| C=CCNC(=S)N/N=C(\CCC)c1ccccn1 | 99% (active) |
| O=C(c1cc2c(C(F)(F)F)onc2c2ccccc12)C(F)(F)F | -17% |
| O=C1C=CC(=O)C2C1Cc1ccccc1C2c1ccccc1 (stereo not drawn) | 26% |
| CC1SC2(C(=O)Nc3ccc([N+](=O)[O-])cc32)N(c2ccc(Cl)cc2)C1=O (stereo not drawn) | -2% |
| CC(=O)OCCn1c2nc(=O)[nH]c(=O)c-2nc2cc(C)c(C)cc21 | 0% |
